Holding throughout (parameters): scale not given: direction of the effect not stated beside the values
In assay [1] the target is Protein translocase subunit SecA (Escherichia coli (strain K12)) (UniProt P10408). Briefly: Assay to Identify E. coli SecA ATPase Inhibitors. It counts as functional. As to conditions: 30 µM.
Assay [2] concerns the target T1, Ubiquitin-activating enzyme e1, putative (Leishmania donovani (strain BPK282A1)) (UniProt E9BSI1).
T1 sequence (whole entry): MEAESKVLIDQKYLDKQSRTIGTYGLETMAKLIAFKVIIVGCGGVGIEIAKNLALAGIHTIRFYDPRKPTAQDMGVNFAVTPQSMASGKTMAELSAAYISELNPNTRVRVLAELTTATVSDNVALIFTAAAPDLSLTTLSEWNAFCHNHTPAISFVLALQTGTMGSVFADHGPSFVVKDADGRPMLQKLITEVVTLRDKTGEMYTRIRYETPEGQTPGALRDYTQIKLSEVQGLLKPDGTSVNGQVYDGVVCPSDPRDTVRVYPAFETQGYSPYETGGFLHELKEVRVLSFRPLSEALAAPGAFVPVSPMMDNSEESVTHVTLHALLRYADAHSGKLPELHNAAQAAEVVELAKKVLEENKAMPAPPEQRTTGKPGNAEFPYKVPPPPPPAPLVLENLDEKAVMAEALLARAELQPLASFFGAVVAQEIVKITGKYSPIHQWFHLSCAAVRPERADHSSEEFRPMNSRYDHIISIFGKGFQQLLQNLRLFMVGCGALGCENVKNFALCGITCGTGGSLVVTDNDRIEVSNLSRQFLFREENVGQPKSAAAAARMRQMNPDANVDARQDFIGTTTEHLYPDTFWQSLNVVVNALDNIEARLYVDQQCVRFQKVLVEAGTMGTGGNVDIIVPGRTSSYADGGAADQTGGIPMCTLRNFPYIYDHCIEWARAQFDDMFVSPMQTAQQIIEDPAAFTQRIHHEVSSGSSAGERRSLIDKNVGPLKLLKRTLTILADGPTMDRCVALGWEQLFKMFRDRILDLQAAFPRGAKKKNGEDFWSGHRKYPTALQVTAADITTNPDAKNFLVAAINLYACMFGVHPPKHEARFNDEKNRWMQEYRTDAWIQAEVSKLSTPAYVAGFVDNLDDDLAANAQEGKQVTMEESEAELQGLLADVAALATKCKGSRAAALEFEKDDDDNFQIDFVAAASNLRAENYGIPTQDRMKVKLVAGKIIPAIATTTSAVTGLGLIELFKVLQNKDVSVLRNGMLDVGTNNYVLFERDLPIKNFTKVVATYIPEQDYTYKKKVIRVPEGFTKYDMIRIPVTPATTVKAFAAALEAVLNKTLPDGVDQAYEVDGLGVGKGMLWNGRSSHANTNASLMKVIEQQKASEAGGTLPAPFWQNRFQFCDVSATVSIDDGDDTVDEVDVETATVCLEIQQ
Briefly: Leishmania donovani Ubiquitin Activating Enzyme (LdE1). As to conditions: 30 µM. It counts as functional.

Assay [3] addresses AMP-activated protein kinase, AMPK (Homo sapiens) (UniProt P54646+O43741+P54619+Q9UGJ0+Q9Y478+Q13131+Q9UGI9). The assay can be described thus: AMP-dependent Kinase enzyme assay. An in vitro enzyme assay that detects ADP turnover that is directly proportional to AMPK activity. This uses naive AMPK that is activated during the assay with MK-8722. The assay is classed as functional. As to conditions: 30 µM.

Assay [4] addresses Sialic acid-binding Ig-like lectin 9 (Homo sapiens) (UniProt Q9Y336). Briefly: Hs-Siglec9 ALPHAscreen SOP 20170721. As to conditions: 10 µM.
A further assay has as its system Trypanosoma cruzi. The assay can be described thus: Trypanosoma cruzi phosphomannomutase and mannose-1-phosphate guanylyltransferase assay. It counts as functional. As to conditions: 10 µM.
Assay [5] has as its target T2, Arginase-2, mitochondrial (Homo sapiens) (UniProt P78540).
T2 sequence (whole entry): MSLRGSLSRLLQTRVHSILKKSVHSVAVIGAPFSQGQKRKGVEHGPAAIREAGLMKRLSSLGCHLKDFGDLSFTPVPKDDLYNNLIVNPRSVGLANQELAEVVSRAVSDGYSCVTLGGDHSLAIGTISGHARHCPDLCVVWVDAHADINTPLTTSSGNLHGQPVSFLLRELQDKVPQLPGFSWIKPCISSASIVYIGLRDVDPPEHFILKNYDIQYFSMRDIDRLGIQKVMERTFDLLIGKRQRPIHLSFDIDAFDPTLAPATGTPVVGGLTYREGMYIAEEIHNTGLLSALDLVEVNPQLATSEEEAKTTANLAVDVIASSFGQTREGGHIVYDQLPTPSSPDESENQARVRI
The assay can be described thus: in vitro enzyme assay to detect the production of urea directly proportional to the activity of Arginase II. Note: in the data most compounds retested in dose-response had high values. It counts as functional. As to conditions: 33.3 µM.

In assay [6] the target is T3, Proteasome subunit beta (Trypanosoma cruzi) (UniProt O96673).
T3 sequence (whole entry): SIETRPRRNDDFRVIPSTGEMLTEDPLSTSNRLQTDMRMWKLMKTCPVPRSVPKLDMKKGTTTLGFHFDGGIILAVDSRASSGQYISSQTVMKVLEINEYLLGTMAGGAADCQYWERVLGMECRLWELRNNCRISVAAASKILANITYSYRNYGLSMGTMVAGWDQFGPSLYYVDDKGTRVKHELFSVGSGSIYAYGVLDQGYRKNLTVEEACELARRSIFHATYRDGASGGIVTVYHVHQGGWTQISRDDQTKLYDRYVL
Briefly: Trypanosoma cruzi proteasome chymotrypsin-like activity (TcProtChymo) assay. Note: in the data most compounds retested in dose-response had high values. The assay is classed as functional. As to conditions: 9.37 µM.

Another assay is filed under the species Homo sapiens. The assay can be described thus: To identify inhibition of the IFN signalling (Jak-Stat) pathway via expression of an eGFP reporter gene under the control of an IFN-stimulated response element (ISRE) containing MxA promoter. It counts as functional. As to conditions: 30 µM.
Assay [7] addresses T4, Tyrosyl-tRNA synthetase, putative (Trypanosoma cruzi (strain CL Brener)) (UniProt Q4DSP6).
T4 sequence (whole entry): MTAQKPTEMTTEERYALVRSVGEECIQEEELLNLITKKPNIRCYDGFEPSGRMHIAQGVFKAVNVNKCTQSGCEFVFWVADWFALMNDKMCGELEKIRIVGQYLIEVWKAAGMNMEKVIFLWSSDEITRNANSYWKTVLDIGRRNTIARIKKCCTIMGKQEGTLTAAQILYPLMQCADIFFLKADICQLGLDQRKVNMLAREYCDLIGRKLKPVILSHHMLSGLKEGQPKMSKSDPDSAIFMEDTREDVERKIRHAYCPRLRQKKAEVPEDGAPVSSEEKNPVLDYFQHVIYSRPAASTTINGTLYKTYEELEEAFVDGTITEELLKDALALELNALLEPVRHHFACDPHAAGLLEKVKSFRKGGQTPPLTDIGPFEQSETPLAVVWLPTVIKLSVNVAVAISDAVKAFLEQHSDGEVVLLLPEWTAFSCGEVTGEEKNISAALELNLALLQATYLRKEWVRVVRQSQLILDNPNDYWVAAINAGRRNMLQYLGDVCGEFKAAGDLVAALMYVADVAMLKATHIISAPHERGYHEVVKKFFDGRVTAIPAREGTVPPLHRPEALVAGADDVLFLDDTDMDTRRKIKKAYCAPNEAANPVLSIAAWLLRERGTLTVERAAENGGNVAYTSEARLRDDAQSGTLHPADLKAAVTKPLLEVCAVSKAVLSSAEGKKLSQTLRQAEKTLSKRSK
Briefly: Trypanosoma cruzi tyrosyl tRNA synthetase (TcYRS) _High Tyrosine SOP. Note: in the data most compounds retested in dose-response had high values. As to conditions: 30 µM. The assay is classed as functional.

The target of assay [8] is T4, Tyrosyl-tRNA synthetase, putative (Trypanosoma cruzi (strain CL Brener)). Briefly: Trypanosoma cruzi tyrosyl tRNA synthetase (TcYRS) SOP. It counts as functional. As to conditions: 30 µM.
In assay [9] the target is Chromo domain-containing protein 1 (Saccharomyces cerevisiae (strain ATCC 204508 / S288c) (Baker's yeast)) (UniProt P32657). The assay can be described thus: ScCHD-1 Enzyme Inhibition Assay. Note: in the data most compounds retested in dose-response had high values. It counts as functional. As to conditions: 30 µM.

For some assays here: Entries with a potency or affinity are not part of this list.

Sequence of Protein translocase subunit SecA (Escherichia coli (strain K12)) (P10408 whole entry): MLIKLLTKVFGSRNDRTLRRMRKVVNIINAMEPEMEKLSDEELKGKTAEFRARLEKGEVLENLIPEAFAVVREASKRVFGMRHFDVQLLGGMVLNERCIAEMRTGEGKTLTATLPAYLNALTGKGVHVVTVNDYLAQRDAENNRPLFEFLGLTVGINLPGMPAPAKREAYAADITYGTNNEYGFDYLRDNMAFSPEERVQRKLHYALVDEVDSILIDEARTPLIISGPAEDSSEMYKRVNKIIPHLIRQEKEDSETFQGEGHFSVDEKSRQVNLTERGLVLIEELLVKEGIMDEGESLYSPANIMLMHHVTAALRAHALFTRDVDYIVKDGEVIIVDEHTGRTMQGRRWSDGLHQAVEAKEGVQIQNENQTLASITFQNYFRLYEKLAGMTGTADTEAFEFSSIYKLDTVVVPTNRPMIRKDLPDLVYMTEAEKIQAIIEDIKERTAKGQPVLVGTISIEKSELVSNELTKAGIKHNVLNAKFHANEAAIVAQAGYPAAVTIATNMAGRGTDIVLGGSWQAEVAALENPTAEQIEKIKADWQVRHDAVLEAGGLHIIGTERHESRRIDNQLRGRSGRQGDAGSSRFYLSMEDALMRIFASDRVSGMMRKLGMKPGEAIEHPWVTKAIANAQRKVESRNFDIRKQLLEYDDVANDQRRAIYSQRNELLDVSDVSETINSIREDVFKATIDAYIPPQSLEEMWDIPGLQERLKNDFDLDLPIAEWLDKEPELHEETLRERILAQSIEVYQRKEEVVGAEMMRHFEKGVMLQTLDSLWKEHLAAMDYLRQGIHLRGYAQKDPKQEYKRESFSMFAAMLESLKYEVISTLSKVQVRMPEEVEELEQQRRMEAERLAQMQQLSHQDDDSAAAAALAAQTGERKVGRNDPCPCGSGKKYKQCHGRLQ
Sequence of Sialic acid-binding Ig-like lectin 9 (Homo sapiens) (Q9Y336 whole entry): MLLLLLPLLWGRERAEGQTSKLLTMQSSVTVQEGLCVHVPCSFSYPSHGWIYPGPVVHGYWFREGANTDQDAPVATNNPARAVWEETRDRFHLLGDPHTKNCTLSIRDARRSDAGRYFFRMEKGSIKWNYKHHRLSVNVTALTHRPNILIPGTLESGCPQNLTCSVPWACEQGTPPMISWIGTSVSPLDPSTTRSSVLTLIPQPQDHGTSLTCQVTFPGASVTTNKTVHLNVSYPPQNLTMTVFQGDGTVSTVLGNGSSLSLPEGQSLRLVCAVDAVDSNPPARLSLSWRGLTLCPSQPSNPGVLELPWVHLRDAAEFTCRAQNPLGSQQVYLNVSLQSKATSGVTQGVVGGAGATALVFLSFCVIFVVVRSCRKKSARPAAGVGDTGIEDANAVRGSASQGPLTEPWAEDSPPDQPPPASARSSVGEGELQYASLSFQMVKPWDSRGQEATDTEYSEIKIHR
Sequence of Chromo domain-containing protein 1 (Saccharomyces cerevisiae (strain ATCC 204508 / S288c) (Baker's yeast)) (P32657 whole entry, the tested form may be a part): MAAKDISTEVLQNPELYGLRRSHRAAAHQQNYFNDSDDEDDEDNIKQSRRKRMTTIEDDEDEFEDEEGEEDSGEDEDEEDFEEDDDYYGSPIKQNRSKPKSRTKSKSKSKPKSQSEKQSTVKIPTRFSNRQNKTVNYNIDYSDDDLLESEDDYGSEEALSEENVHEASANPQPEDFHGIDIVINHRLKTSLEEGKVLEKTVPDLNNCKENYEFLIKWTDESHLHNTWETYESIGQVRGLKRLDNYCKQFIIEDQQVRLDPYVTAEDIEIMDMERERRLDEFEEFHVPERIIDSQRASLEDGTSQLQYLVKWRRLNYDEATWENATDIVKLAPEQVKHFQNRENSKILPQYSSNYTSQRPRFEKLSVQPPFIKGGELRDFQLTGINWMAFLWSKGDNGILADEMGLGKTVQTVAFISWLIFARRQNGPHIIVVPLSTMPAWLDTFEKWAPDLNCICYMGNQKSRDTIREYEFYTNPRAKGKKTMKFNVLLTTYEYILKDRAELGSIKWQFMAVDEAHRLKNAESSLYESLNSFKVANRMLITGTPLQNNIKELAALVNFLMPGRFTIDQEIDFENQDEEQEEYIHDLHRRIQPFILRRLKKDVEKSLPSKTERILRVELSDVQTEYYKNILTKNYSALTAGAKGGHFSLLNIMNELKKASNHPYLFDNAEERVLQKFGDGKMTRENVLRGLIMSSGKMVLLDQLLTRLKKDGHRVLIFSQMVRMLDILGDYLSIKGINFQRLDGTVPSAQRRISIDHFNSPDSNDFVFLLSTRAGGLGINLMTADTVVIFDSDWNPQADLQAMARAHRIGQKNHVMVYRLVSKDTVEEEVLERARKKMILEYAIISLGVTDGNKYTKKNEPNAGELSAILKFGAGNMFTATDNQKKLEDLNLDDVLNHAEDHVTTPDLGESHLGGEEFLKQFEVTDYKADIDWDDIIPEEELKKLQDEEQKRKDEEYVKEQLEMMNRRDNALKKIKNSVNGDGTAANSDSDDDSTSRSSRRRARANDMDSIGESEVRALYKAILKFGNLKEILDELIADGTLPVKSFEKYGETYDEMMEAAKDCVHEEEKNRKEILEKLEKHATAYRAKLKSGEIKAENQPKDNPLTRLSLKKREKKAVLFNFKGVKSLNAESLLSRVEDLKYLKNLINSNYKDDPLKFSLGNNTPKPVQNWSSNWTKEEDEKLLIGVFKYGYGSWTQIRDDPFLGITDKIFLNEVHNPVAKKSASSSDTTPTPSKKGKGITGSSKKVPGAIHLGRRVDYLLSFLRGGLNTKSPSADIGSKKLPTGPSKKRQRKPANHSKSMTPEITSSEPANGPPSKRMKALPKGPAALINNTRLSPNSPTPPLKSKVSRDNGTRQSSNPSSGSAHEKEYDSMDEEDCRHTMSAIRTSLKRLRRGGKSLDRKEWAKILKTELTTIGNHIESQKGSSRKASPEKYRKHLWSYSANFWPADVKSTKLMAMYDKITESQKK

Take `Cc1ccc(C(=O)N2CCn3cc(CN(C)Cc4ccco4)nc3C2)o1`: the Percent Effect is 2.2% in [1]; 0% in assay [2]; 3.27% in [3]; 0.0829% in assay [4]; -4.24% in the assay on Trypanosoma cruzi; 3.23% in assay [5]. Further, the Percent Effect in assay [6] was found to be 3.13%; in the assay filed under Homo sapiens, 0.489%; in assay [7] it was 1.06%; in [8] it was 3.85%; in assay [9], 105%.
As to `Cc1noc2nc(C3CCN(CC4=CCCOC4)CC3)cc(C(F)F)c12`, the Percent Effect was -1.97% in assay [1]; 6.76% in [2]; 13.4% in [3]; 0.663% in assay [4]; -3.56% with Trypanosoma cruzi; -3.02% in assay [5]. For the same molecule, the Percent Effect in assay [6] was 3.28%; in the assay listed under Homo sapiens it was 2.72%; in assay [7] it was 7.53%; in [8], 11.7%; in assay [9] it was -11.7%.
For the molecule `CCn1cc(CN2CCCn3nc(CCC(=O)NCCO)cc3C2)cn1`, the Percent Effect in assay [1] was -3.01%; in assay [2] it was 5.2%; in assay [3], 13.5%; in assay [4], 4.51%; with Trypanosoma cruzi it was -5.41%; in [5] it was 0%. Also, the Percent Effect in [6] is 19.8%; in the assay listed under Homo sapiens it was -0.55%; in assay [7], 4.3%; in assay [8], 8.64%; in [9], 0.629%.
Turning to `CC1CCN(Cn2nc(-c3ccc(F)cc3)oc2=O)CC1`, the Percent Effect in [1] was -2.94%; in assay [2] it was 18.2%; in assay [3] it was 4.52%; in [4], -5.3%; with Trypanosoma cruzi it was -7.12%; in assay [5], 2.13%. The Percent Effect is 6.42% in [6]; 33% in the assay listed under Homo sapiens; 5.83% in [7]; 7.32% in assay [8]; -12.6% in assay [9].
On to `Cn1cccc1C(=O)N[C@@H]1CN(CC2CC2)[C@@H]2COC[C@@H]21`, for which the Percent Effect in assay [1] is -2.02%; in assay [2] it was 5.33%; in assay [3], -1.14%; in assay [4], 25.9%; in the assay on Trypanosoma cruzi, -7.14%; in assay [5], -54.7%. In addition, the Percent Effect in assay [6] was -2.73%; in the assay listed under Homo sapiens, -2.91%; in [7] it was 1.04%; in assay [8] it was 7.5%; in [9] it was -7.28%.
Take `CCc1nnsc1C(=O)N1CCCN(Cc2nccn2C)CC1`: the Percent Effect in [1] was -2.29%; in assay [2] it was -96.1%; in assay [3], 4.85%; in [4], 9.93%; in the assay on Trypanosoma cruzi, 3.04%; in assay [5], 0.632%. Also, the Percent Effect in assay [6] was 2.18%; in the assay filed under Homo sapiens, 3.59%; in assay [7], 1.91%; in assay [8] it was -2.35%; in assay [9], -8.53%.
As to `Cc1ncsc1C(=O)N(C)Cc1ccncc1`, the Percent Effect in assay [1] was -4.37%; in [2] it was 10.5%; in assay [3], 3%; in assay [4] it was -5.42%; with Trypanosoma cruzi it was -6.58%; in assay [5] it was -2.68%. Besides, the Percent Effect in [6] was 16%; in the assay listed under Homo sapiens it was 23.6%; in assay [7], 1.47%; in assay [8] it was -7.32%; in [9], -6%.
`CCc1nc(C)c(C(=O)NCCNc2ncccn2)s1`: the Percent Effect in assay [1] was -4.61%; in assay [2] it was 15.8%; in assay [3], -1.87%; in assay [4], -4.05%; in the assay with Trypanosoma cruzi, -2.52%; in assay [5], 0%. Further, the Percent Effect in [6] is 2.28%; in the assay listed under Homo sapiens, -2.51%; in [7] it was 9.36%; in assay [8] it was 16.1%; in [9] it was -3.7%.
On to `O=C(NCC1CCOCC1)[C@@H]1C[C@@H]2CCN(Cc3ccco3)C[C@H]2O1`, for which the Percent Effect in [1] was -0.876%; in assay [2], 5.33%; in assay [3], -1.12%; in assay [4] it was 6.61%; in the assay with Trypanosoma cruzi, -5.02%; in [5], -54.7%. The Percent Effect was 10.1% in [6]; -10.2% in the assay listed under Homo sapiens; 2.08% in assay [7]; 7.5% in [8]; -6.48% in assay [9].
On to `COCCN1C(=O)C[C@H]2[C@H]1CCN2Cc1cccc(C#N)c1`, for which the Percent Effect is -2.88% in assay [1]; 2.67% in assay [2]; 7.27% in [3]; -1.09% in [4]; -2.95% in the assay on Trypanosoma cruzi; 3.03% in assay [5]. In addition, the Percent Effect turned out to be 5.9% in assay [6]; 6.32% in the assay listed under Homo sapiens; 1.06% in assay [7]; 1.28% in [8]; 1.66% in assay [9].
